The supplement of paper PMC12067093, “Discovery and optimisation of a covalent ligand for TRIM25 and its application to targeted protein ubiquitination” (Chemical Science, 2025)
The full data set covers some 21,000 targets. This sample favours those with the largest changes.
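Also: competitive profiling in live THP-1 cells: cysteine peptides tagged with an iodoacetamide desthiobiotin (IA-DTB) probe, intensity after compound treatment relative to DMSO-treated cells.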

Chain of UniProt Q14155 (Q14155 whole entry, looked up): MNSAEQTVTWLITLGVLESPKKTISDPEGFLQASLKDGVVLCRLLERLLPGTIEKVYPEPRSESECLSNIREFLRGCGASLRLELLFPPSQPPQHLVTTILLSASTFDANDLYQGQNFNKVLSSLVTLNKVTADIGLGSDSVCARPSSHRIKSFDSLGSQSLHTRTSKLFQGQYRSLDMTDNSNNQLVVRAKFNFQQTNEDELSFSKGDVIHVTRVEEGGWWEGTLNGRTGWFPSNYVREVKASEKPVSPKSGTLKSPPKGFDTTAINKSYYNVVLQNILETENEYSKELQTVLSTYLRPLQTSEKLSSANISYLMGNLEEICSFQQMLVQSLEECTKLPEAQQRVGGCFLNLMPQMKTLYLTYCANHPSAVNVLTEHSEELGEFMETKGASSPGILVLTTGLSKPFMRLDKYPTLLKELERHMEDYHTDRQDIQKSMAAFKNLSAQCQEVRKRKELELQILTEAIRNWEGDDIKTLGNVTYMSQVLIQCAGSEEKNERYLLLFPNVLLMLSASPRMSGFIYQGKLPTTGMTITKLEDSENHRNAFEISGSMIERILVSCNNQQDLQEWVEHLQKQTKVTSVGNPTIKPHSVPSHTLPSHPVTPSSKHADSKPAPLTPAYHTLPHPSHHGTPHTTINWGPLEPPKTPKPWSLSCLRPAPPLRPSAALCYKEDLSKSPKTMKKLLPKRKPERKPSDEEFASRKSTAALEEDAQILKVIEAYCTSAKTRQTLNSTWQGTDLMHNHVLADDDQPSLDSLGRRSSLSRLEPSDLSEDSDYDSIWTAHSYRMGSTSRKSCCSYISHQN
Chain of UniProt O43747 (O43747 whole entry, looked up): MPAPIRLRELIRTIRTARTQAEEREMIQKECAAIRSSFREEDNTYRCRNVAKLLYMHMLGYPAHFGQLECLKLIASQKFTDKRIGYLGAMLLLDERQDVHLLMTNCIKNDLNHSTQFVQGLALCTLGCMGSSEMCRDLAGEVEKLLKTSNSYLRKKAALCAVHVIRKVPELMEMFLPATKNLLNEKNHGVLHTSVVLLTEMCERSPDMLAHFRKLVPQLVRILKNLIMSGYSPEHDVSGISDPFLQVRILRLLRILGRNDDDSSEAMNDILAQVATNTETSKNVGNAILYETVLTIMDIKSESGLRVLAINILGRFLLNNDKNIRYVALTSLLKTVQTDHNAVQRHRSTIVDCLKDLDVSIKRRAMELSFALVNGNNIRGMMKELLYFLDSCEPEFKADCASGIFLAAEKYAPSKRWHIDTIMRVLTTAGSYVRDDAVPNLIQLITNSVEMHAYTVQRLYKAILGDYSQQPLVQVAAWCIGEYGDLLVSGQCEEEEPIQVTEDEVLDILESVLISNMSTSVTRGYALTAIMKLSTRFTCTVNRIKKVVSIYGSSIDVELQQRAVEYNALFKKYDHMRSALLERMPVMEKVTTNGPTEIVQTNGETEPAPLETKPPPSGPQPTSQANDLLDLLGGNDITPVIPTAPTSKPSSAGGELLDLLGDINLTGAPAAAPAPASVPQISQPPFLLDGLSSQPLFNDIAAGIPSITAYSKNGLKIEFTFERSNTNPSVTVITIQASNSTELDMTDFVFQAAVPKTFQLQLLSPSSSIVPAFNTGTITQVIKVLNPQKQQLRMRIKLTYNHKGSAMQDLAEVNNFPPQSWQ
Chain of UniProt O00244 (O00244 whole entry, looked up): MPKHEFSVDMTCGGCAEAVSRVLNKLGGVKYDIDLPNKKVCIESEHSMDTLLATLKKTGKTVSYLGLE
Chain of UniProt P09525 (P09525 whole entry, looked up): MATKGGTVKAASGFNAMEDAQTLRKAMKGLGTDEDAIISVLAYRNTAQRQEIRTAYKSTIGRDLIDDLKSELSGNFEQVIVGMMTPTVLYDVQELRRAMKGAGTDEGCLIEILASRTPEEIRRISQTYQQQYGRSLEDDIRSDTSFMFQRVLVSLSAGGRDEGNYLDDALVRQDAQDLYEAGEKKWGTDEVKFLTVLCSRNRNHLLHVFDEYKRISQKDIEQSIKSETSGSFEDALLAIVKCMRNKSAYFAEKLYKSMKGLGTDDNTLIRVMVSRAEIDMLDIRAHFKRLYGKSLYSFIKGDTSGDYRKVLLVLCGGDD
Chain of UniProt Q6UB99 (Q6UB99 whole entry, looked up): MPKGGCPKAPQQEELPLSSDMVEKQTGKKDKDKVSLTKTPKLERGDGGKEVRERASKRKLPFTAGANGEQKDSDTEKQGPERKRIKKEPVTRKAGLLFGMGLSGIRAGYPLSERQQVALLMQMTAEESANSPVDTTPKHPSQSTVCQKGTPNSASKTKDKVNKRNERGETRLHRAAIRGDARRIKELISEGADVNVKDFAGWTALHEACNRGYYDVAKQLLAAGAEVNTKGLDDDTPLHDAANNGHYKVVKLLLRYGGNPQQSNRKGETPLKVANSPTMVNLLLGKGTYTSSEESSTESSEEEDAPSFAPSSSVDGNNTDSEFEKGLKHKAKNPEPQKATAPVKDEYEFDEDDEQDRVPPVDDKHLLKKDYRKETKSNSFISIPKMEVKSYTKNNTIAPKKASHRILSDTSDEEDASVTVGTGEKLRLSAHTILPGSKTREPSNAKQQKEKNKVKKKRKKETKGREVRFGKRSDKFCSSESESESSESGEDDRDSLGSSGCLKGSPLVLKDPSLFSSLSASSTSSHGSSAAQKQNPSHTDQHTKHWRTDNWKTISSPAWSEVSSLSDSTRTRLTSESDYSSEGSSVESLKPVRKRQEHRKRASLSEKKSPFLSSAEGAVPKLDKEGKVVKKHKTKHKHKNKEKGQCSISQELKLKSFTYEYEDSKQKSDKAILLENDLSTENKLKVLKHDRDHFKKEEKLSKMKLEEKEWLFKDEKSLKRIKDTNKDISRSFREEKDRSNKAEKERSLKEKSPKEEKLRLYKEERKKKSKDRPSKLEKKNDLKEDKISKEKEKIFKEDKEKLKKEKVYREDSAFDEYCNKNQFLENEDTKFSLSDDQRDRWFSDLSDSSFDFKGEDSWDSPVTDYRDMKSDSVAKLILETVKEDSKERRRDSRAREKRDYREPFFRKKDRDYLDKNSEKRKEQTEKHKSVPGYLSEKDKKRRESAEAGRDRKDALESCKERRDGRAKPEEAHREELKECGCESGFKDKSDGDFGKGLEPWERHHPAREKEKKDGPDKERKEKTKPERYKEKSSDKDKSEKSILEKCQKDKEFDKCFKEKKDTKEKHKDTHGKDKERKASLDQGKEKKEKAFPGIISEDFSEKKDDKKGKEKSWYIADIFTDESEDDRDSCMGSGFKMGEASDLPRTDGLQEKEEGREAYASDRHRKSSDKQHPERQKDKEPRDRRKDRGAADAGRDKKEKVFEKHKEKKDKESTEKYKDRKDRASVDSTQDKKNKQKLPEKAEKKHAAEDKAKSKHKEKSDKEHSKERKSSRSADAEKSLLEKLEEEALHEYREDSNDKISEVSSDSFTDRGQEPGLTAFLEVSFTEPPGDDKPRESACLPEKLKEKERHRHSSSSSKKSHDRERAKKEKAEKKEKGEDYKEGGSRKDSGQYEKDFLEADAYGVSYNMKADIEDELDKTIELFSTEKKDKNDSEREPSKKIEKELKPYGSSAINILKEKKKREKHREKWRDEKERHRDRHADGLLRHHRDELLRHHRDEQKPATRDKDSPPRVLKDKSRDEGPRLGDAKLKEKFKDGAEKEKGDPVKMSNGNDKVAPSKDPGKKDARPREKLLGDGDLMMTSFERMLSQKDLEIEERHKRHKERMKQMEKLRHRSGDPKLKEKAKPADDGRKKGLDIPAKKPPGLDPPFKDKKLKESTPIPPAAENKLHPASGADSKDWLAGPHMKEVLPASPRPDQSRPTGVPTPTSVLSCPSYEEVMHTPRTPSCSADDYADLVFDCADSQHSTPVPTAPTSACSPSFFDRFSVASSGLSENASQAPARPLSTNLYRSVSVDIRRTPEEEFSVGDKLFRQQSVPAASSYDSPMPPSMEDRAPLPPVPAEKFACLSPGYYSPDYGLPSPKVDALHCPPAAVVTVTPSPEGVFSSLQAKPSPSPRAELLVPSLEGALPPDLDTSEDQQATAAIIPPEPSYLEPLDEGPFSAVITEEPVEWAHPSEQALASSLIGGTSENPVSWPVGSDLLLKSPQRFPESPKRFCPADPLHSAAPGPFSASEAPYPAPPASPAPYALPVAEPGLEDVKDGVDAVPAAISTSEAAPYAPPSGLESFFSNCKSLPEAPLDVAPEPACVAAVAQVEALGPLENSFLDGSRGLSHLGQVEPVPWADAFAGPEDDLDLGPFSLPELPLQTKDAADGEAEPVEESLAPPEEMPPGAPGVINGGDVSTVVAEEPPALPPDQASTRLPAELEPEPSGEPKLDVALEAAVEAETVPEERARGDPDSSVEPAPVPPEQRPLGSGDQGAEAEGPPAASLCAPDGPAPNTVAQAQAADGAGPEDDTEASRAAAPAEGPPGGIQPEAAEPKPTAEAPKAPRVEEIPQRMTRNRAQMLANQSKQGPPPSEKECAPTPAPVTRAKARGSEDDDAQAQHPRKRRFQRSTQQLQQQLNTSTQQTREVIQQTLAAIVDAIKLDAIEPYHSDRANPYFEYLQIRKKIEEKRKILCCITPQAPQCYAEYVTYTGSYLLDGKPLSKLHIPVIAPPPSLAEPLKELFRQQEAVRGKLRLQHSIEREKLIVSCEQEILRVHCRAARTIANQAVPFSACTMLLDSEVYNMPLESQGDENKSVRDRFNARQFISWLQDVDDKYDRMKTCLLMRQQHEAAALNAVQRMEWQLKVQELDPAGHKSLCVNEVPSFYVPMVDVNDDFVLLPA
Chain of UniProt P04075 (P04075 whole entry, looked up): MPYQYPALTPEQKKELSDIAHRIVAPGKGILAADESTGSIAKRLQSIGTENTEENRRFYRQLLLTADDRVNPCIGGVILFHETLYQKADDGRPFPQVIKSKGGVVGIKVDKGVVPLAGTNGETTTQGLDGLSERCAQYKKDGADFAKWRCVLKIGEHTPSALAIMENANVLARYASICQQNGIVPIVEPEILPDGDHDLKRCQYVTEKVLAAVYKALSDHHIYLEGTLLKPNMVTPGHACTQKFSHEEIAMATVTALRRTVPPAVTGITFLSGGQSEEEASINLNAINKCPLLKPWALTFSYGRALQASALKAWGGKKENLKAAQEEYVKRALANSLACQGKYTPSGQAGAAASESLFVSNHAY

The targets below were run with Cc1cc(ccc1-c1ccccc1)C(=O)N1CCCN(CC1)C(=O)CCl [compound 10] (assay: probe-labelled cysteine peptide fold change vs DMSO (competition) (log2 fold change); higher = less target engagement (more negative = stronger competition)). Settings: 50 µM; THP-1; incubation time: 4 h.
With “AGL_P35573_486_ELICWGDSVK (UniProt P35573)” the “probe-labelled cysteine peptide fold change” value was 0.033. “AKR1B1_P15121_45_HIDCAHVYQNENEVGVAIQEK (UniProt P15121)” was tested, and the “probe-labelled cysteine peptide fold change” value was -0.0317. In the case of “ANKFY1_Q9P2R3_742_AIDENNEPTACFLIR (UniProt Q9P2R3)”, the “probe-labelled cysteine peptide fold change” value is reported as -0.213. In the case of “ATP6V0A1_Q93050_58_RCEEMDR (UniProt Q93050)”, the “probe-labelled cysteine peptide fold change” value is reported as 0.183. For “ALCAM_Q13740_270_CLGNGNPPPEEFLFYLPGQPEGIR (UniProt Q13740)”, the “probe-labelled cysteine peptide fold change” value was 0.0758. For “ARL6IP4_Q66PJ3-3_220_NCSASTSQER (UniProt Q66PJ3)”, the “probe-labelled cysteine peptide fold change” value was -0.819. In the case of “ANKMY2_Q8IV38_390_LDVNSNCVNEEQPEAEVGISQK (UniProt Q8IV38)”, the “probe-labelled cysteine peptide fold change” value is reported as -0.0242. In the case of “ATM_Q13315_2770_SGVLEWCTGTVPIGEFLVNNEDGAHKR (UniProt Q13315)”, the “probe-labelled cysteine peptide fold change” value is reported as -0.152. “ARHGEF6_Q15052_530_IVVHCNNNQDFQEWLEQLNR (UniProt Q15052)” was tested, and the “probe-labelled cysteine peptide fold change” value was 0.158. “ASPSCR1_Q9BZE9_224+225_GDLSRPEDADTSGPCCEHTQEK (UniProt Q9BZE9)” was tested, and the “probe-labelled cysteine peptide fold change” value was -1.37. With “ARHGAP25_P42331_448_CFLTSAFQGANSSK (UniProt P42331)” the “probe-labelled cysteine peptide fold change” value was -1.52. In the case of “ACOX1_Q15067_392_AFTSWTANTGIEACR (UniProt Q15067)”, the “probe-labelled cysteine peptide fold change” value is reported as 0.0993. “AKR1A1_P14550_46_HIDCAAIYGNEPEIGEALKEDVGPGK (UniProt P14550)” was tested, and the “probe-labelled cysteine peptide fold change” value was -1.14. For “AKR1B1_P15121_299+304_VCALLSCTSHK (UniProt P15121)”, the “probe-labelled cysteine peptide fold change” value was -2.06. With “ANXA4_P09525_315_KVLLVLCGGDD (UniProt P09525)” the “probe-labelled cysteine peptide fold change” value was -0.661. With “ATIC_P31939_101_VVACNLYPFVK (UniProt P31939)” the “probe-labelled cysteine peptide fold change” value was 0.0511. In the case of “AKR1B1_P15121_299_VCALLSCTSHK (UniProt P15121)”, the “probe-labelled cysteine peptide fold change” value is reported as -2.38. With “AFTPH_Q6ULP2_659_IFEACFPSILVPDAEEEVTSLK (UniProt Q6ULP2)” the “probe-labelled cysteine peptide fold change” value was -0.0706. In the case of “AIP_O00170_121+122_HCCGVAQMR (UniProt O00170)”, the “probe-labelled cysteine peptide fold change” value is reported as -1.16. With “AP1G1_O43747_392_ELLYFLDSCEPEFK (UniProt O43747)” the “probe-labelled cysteine peptide fold change” value was 0.273. With “ADAM9_Q13443_539_DCFIEVNSK (UniProt Q13443)” the “probe-labelled cysteine peptide fold change” value was -0.137. With “ATP2B1_P20020_547_TECALLGLLLDLKR (UniProt P20020)” the “probe-labelled cysteine peptide fold change” value was -0.507. For “ATP2A1_O14983_349_SLPSVETLGCTSVICSDK (UniProt O14983)”, the “probe-labelled cysteine peptide fold change” value was -0.0742. “ARNT_P27540_269_CGSSSVDPVSVNR (UniProt P27540)” was tested, and the “probe-labelled cysteine peptide fold change” value was -0.756. For “APBB1IP_Q7Z5R6_401_YLCCDDTR (UniProt Q7Z5R6)”, the “probe-labelled cysteine peptide fold change” value was -0.372. With “ATOX1_O00244_41_VCIESEHSMDTLLATLKK (UniProt O00244)” the “probe-labelled cysteine peptide fold change” value was -0.215. With “ATP2B1_P20020_463+473_HLDACETMGNATAICSDK (UniProt P20020)” the “probe-labelled cysteine peptide fold change” value was 0.05. In the case of “ALDOA_P04075_339_RALANSLACQGK (UniProt P04075)”, the “probe-labelled cysteine peptide fold change” value is reported as -0.104. “ANKRD11_Q6UB99_1339_ESACLPEK (UniProt Q6UB99)” was tested, and the “probe-labelled cysteine peptide fold change” value was -0.174. For “ARHGEF7_Q14155_490_TLGNVTYMSQVLIQCAGSEEK (UniProt Q14155)”, the “probe-labelled cysteine peptide fold change” value was -1.18. For “ALDH18A1_P54886_674_SLRTEYGDLELCIEVVDNVQDAIDHIHK (UniProt P54886)”, the “probe-labelled cysteine peptide fold change” value was -0.188.
